This passage reports morphology score results from the supplement of paper PMC13380429.

The structures appear in SMILES notation.

For the test, the system named is Vero E6 infected with SARS-CoV-2. Kind of test: morphology score (similarity to uninfected cells); higher = more like uninfected cells. The note with it: 24 h.
With `O=C1NC(=O)c2c1c1c3ccccc3[nH]c1c1[nH]c3ccccc3c21` [arcyriaflavin-a] (10 µM), the morphology score was found to be 0.363.
Then `CCCNCCc1ccc(NS(=O)(=O)c2ccc(OC(F)(F)F)cc2)cc1` (10 µM), with -0.19; and `Clc1ccc(COC(Cn2ccnc2)c2ccc(Cl)cc2Cl)cc1` (stereo not given) [econazole] (10 µM), with -0.225; and `Cc1cc(C(C#N)c2ccc(Cl)cc2)c(Cl)cc1NC(=O)c1cc(I)cc(I)c1O` (stereo not given) [closantel] (10 µM), with 0.257.
`COc1cc(C[C@@H]2NCCc3cc(O)c(O)cc32)cc(OC)c1OC` [trimethoquinol] (10 µM): the morphology score was determined as 0.0323.
Then `CN1C(CSCC(F)(F)F)Nc2cc(Cl)c(S(N)(=O)=O)cc2S1(=O)=O` (stereo not given) [polythiazide] (10 µM), with 0.2; and `COc1cc2c(cc1OC)CN(CCc1ccc(NC(=O)c3cc(OC)c(OC)cc3NC(=O)c3cnc4ccccc4c3)cc1)CC2` [tariquidar] (10 µM), with -0.0369; and `C[C@@H]1COCCN1c1cc(C2([S@](C)(=N)=O)CC2)nc(-c2ccnc3[nH]ccc23)n1` (0.833333 µM), with 0.0164.
In turn, `CCOCCOc1ccccc1C(N)=O` [etosalamide] (10 µM) showed a morphology score of 0.0693.
The compound `O=C(Nc1cccc(Cl)c1)c1ccccn1` (10 µM) showed a morphology score of 0.228.
Then `CC1(C)O[C@@H]2C[C@H]3[C@@H]4C[C@H](F)C5=CC(=O)C=C[C@]5(C)[C@H]4[C@@H](O)C[C@]3(C)[C@]2(C(=O)CO)O1` [flunisolide] (10 µM), with 0.103; and `COc1cc2c(cc1OC)CN(CCc1ccc(NC(=O)c3cccc4c(=O)c5cccc(OC)c5[nH]c34)cc1)CC2` [elacridar] (10 µM), with 0.0355.
Then `N#Cc1ccnc(N2C(=O)CC[C@H]2C(=O)N(c2cncc(F)c2)[C@H](C(=O)NC2CC(F)(F)C2)c2ccccc2Cl)c1` [ivosidenib] (10 µM), with 0.219; and `CC(N)CCCC(C)(C)O` (stereo not given) [heptaminol] (10 µM), with -0.15.
The result for `O=[N+]([O-])c1ccc(O)c([N+](=O)[O-])c1` [2,4-dinitrophenol] (10 µM) reads 0.0596; that for `CC(=O)OC[C@H]1O[C@@H]([S-])[C@H](OC(C)=O)[C@@H](OC(C)=O)[C@@H]1OC(C)=O.CCP(CC)CC.[Au+]` [auranofin] (0.833333 µM), 0.3; that for `CC(C)(O)CC[C@@H](O)[C@](C)(O)[C@H]1CC[C@@]2(O)C3=CC(=O)[C@@H]4C[C@@H](O)[C@@H](O)C[C@]4(C)[C@H]3CC[C@]12C` [20-hydroxyecdysone] (10 µM), 0.0401.
Compound `Cc1cccc(Oc2nc3c(C)cccn3c(=O)c2/C=C(\C#N)c2nc3ccccc3s2)c1` (10 µM) came in with a morphology score of 0.0471.
In the case of `CC(C)(C)C(=O)OCC(=O)[C@H]1CC[C@H]2[C@@H]3CCC4=CC(=O)CC[C@]4(C)[C@H]3CC[C@]12C` [desoxycorticosterone-pivalate] (10 µM), the morphology score is 0.123.
Compound `CCS(=O)(=O)N1CC(CC#N)(n2cc(-c3ncnc4[nH]ccc34)cn2)C1` [baricitinib] (10 µM) returned a morphology score of 0.418.
The result for `Nc1nccc(/C=C/c2ccccc2)n1` (10 µM) reads 0.324; that for `O=C(O)c1ccccc1O` [salicylic-acid] (10 µM), 0.0239; that for `COc1ccc2[nH]cc(C3=CCNCC3)c2c1` (10 µM), 0.191.
`Cc1cn(-c2cc(NC(=O)c3ccc(C)c(Nc4nccc(-c5cccnc5)n4)c3)cc(C(F)(F)F)c2)cn1` [nilotinib] (10 µM) yielded a morphology score of 0.334.
The compound `Nc1ncnc2c1ncn2[C@@H]1O[C@H](COP(=O)(O)OP(=O)(O)OP(=O)(O)O)[C@@H](O)[C@H]1O` (10 µM) gave a morphology score of -0.0072.
`CN(C(=O)c1c(O)c2ccccc2n(C)c1=O)c1ccccc1` [roquinimex] (10 µM) yielded a morphology score of 0.211.
Take `CCC(CC)C(c1ccc(Nc2nc3ccccc3s2)cc1)n1cncn1` (stereo not given) [talarozole] (10 µM): the morphology score was found to be 0.326.
Turning to `CC(CNC1CCCCC1)OC(=O)c1ccccc1` (stereo not given) [hexylcaine] (10 µM), the morphology score is -0.0327.
`N=C(C[C@@H](O)COc1ccccc1-c1ccccc1)N1CCCCC1` (10 µM): the morphology score amounted to 0.0845.
The result for `O=C1c2ccc(Nc3ccc(F)cc3F)cc2CCc2ccc(OC[C@H](O)CO)cc21` [skepinone-L] (10 µM) reads -0.053.
Then `CN(C)NC(=O)CCC(=O)O` [daminozide] (10 µM), with 0.0765.
Then `CCCCc1cc2ccccc2c(OCCN(C)C)n1` [dimethisoquin] (10 µM), with 0.41; and `O=C1C(=O)N(Cc2ccc(Cl)c(Cl)c2)c2ccccc21` [apoptosis-activator-II] (10 µM), with 0.0389; and `CC1=C(C(=O)O)N2C(=O)[C@@H](NC(=O)[C@H](N)c3ccccc3)[C@H]2SC1` [cephalexin] (10 µM), with 0.0139.
`CN1C2CCC1CC(OC(c1ccccc1)c1ccc(Cl)cc1)C2` (stereo not given) (0.833333 µM): the morphology score was determined as 0.251.
Then `CCCNC(C)C(=O)Nc1ccccc1C` (stereo not given) [prilocaine] (10 µM), with -0.208.
`N[C@@H](C[C@@H](F)C(=O)O)C(=O)O` (10 µM) came in with a morphology score of 0.0323.
The result for `c1cc(-c2cnn3cc(-c4ccc(N5CCNCC5)cc4)cnc23)c2cccnc2c1` (0.833333 µM) reads -0.148.
For the compound `C[C@H]1[C@H](NC(=O)/C(=N\OC(C)(C)C(=O)O)c2csc(N)n2)C(=O)N1S(=O)(=O)O` [aztreonam] (10 µM), the morphology score is -0.0447.
The result for `N[C@@H](C(=O)O)[C@@H](OCc1ccccc1)C(=O)O.N[C@H](C(=O)O)[C@H](OCc1ccccc1)C(=O)O` (10 µM) reads 0.0333.
